A selection: hits, their analogues and other compounds. The true share with any hit is near 12%.
Sfp PPTase inh: Sfp phosphopantetheinyl transferase inhibition; Biochemical Sfp PPTase activity, qHTS; AID 1490; Potency, µM, inactives show largest response in the series, negative = inhibition, hits mostly inhibitors; 310,000 tested, 3.5% active;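 further: the enzyme is Sfp with the accession as filed and its product quenches rhodamine fluorescence; 0% = enzyme reaction without inhibitor and -100% = no enzyme wells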
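Fluorescence-quenching assay: 15 nM Sfp-PPTase preincubated 15 min at room temperature with compound, then 5 uM rhodamine-CoA and 12.5 uM BHQ-2-labelled YbbR peptide added. Fluorescence (ex 525/em 598 nm) read at start and after 30 min; difference gives rate.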
G9a inh: G9a (human) methyltransferase inhibition; Q96KQ7; G9a H3K9 monomethylation, AlphaScreen, 2 h; Potency, µM (series often up to 102 µM), without a hit: top-dose activity, negative = inhibition, actives largely listed as inhibitors; 350,000 tested, 8.8% active; further: on the % scale 0 is the no-effect control and ±100 the full control effect; nearly all actives have a fitted effect of over 75% in size
Target sequence (Q96KQ7 913-1193 limits assumed): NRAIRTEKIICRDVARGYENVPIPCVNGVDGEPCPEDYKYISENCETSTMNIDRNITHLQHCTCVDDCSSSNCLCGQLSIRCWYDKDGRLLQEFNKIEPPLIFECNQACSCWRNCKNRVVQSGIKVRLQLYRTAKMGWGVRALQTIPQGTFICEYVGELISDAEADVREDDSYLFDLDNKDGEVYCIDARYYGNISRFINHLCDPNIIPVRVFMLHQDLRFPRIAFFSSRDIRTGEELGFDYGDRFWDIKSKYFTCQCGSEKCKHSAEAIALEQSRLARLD
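Chemiluminescent proximity detection of H3K9 monomethylation, read after 10 min bead incubation in the dark. Reaction: 20 nM G9a, 500 nM biotin-H3K9 peptide, 20 uM SAM cofactor, 2 h, room temperature, following 15 min enzyme-compound preincubation.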
BAZ2B block: blocks human BAZ2B; Q9UIF8; AlphaScreen BAZ2B-H3K14Ac peptide displacement; Potency, µM (top dose mostly 114 µM), for the others: at the highest dose activity change, negative = inhibition, usual class: inhibitors; 360,000 tested, 4.4% active; further: on the % scale 0 is the no-effect control and ±100 the full control effect; nearly all actives have a fitted effect of over 60% in size
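Protein-peptide AlphaScreen: BAZ2B 50 nM, b-H3K14Ac 50 nM, 1x PBS pH 7.4 + 0.01% Tween-20. Preincubation 30 min RT; cpd 30 min RT (top 110 uM); beads 20 min RT, light-protected.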
JMJD2A Tudor: JMJD2A Tudor domain (human) inhibition; O75164; AlphaScreen JMJD2A-Tudor / H3K4me3 peptide binding; 390,000 tested, 4.4% active; Potency, µM (highest dose often 114 µM), for inactives: at the highest dose activity change, negative = inhibition, hits mostly inhibitors; further: on the % scale 0 is the no-effect control and ±100 the full control effect; nearly all actives have a fitted effect of over 50% in size
HP1b binding inh: inhibitors of HP1-beta chromodomain binding to methylated histone tails. AlphaScreen HP1-beta / biotin-H3K9me3 peptide binding. AID 540317. 390,000 tested, 0.56% active. P83916. Potency, µM (highest dose often 114 µM), inactives show at the top dose activity change, negative = inhibition, usual class: inhibitors; further: nearly all actives have a fitted effect of over 70% in size
Target sequence (P83916 whole entry, looked up): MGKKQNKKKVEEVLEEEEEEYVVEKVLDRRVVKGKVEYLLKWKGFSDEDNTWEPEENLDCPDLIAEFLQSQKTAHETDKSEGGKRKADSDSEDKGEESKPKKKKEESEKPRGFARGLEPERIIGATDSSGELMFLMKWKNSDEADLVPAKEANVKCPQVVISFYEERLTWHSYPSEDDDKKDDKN
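Compound inhibition of the preformed complex between 50 nM HP1-beta and 50 nM biotinylated H3K9me3 peptide was read by AlphaScreen. Buffer was PBS pH 7.4 with 0.01% Tween-20. Incubations ran 30 min at room temperature, with 10 ug/mL donor/acceptor beads.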
Starred values were filed as active, the others as inactive; ? = inconclusive; · = not tested or not shown; [ ] = remark or other dose. The call rests on the fitted dose curve; in most records, active means well fitted curve in the direction sought with a large enough effect; inconclusive means small, poorly fitted or top-dose-only effect, or another doubt; inactive means no such curve, though single readings can be large; an effect the other way counts as inactive or inconclusive. Potency means the concentration at half of the fitted maximal effect.

SMILES	Sfp PPTase inh	G9a inh	BAZ2B block	JMJD2A Tudor	HP1b binding inh
Cn1c(-c2ccc(F)cc2)cnc1SCC(=O)N1CCCCC1	-21.2%	-8.3%[59 µM]	-5.6%	-15.8%	45.3%
COc1cc2ccccc2cc1C(=O)N(CCN(C)C)c1nc2c(OC)ccc(OC)c2s1	-25.0%	44.7µM*	?	39.8µM*	?
CN1CCN(C(=O)c2cc3c(ccc4ccccc43)oc2=O)CC1	-1.1%	50.1µM*	-32.0%	-10.2%	35.5%
CN1CCN(c2ncc3nc(-c4cc(F)cc(F)c4)c(=O)n(Cc4cccs4)c3n2)CC1	0.5%	7.9%[0.501 µM]	·	·	·
Nc1ccc(Cn2ccc3c4c(N)nc(N)nc4ccc32)cc1	·	·	·	44.7µM*	79.4µM*
O=c1c2cc(Br)ccc2[nH]c(=S)n1Cc1ccccn1	8.9%	7.94µM*	-3.6%	-8.1%	47.2%
OC(CNCCc1ccc(C(F)(F)F)cc1)COc1ccc2ccccc2c1 (stereo not drawn)	17.8µM*	-43.5%[59 µM]	-18.4%	-12.4%	29.2%
Cc1ccc(C)c(NC2=C(Cl)C(=O)OC2OC(C)C)c1 (stereo not drawn)	14.3%	9.4%	-3.5%	-19.0%	20.4%
CC(/C=C1\SC(=S)N(CCC(=O)Nc2cccc(C(=O)O)c2)C1=O)=C\c1ccccc1	-9.7%	44.7µM*	56.2µM*	?	70.8µM*
S=C(Nc1ccc2c(c1)OCO2)Nc1ccccc1Cl	17.8µM*	?	-16.7%	-14.0%[11.4 µM]	33.9%
CC(=O)c1cccc(NC(=O)Nc2ccccc2)c1	2.5%	21.1%	9.8%	-3.8%	53.8%
C=CCO/N=C/C1C(=O)CC(C)(C)CC1=O	?	35.5µM*	?	10µM*	0.8%
Cc1ccc(-c2cc(C(=O)Nc3ccc(S(=O)(=O)Nc4nccs4)cc3)c3ccccc3n2)c(C)c1	20µM*	28.2µM*	?	?	?
Cc1ccc(Sc2nnc(Cc3ccccc3)c3ccccc23)cc1	0.2%	25.6%[59 µM]	-0.5%	3.3%	14.9%
Brc1ccc(OCCCCN2CCCCC2)cc1	2.6%	·	6.5%	-13.3%	18.3%
C=C(C)C1CC=C(CN2CC(C)OC(C)C2)CC1 (stereo not drawn)	?	7.94µM*	?	3.98µM*	?
Cc1ccccc1CN1CCNC(=O)C1CC(=O)O (stereo not drawn)	0.7%	14.1µM*	-1.9%	-7.6%	20.4%
Cc1ccc(OCCCCN2CCCCC2)cc1	16.8%	-3.2%[59 µM]	-30.3%	-7.3%	30.7%
CC(=O)NC(C)C(=O)OCC(=O)Nc1ccc(Br)cc1 (stereo not drawn)	7.4%	1.7%	-7.6%	44.4%	47.9%
CSCCC(NC(=O)c1ccccc1)C(=O)Nc1ccncc1 (stereo not drawn)	·	-15.3%[12.7 µM]	-18.1%	-15.8%	?
Cc1ccc2[nH]cc(/C=C/c3cc[n+](C)cc3)c2c1	-9.2%	44.7µM*	-11.9%	-15.1%	-24.7%
COc1ccc(/C=C2\SC(=O)N(CC(=O)Nc3cccnc3)C2=O)cc1OC	44.7µM*	?	-16.2%	-17.3%	61.5%
CCCCN1C(=O)C(O)=C(C(C)=O)C1c1ccccc1[N+](=O)[O-] (stereo not drawn)	17.8µM*	?	?	-27.1%	42.1%
CCN(Cc1nc2cc(Cl)ccc2c(=O)[nH]1)C(=O)C1CC(=O)N(c2cccc3ccccc23)C1 (stereo not drawn)	·	?	6.3%	-20.8%	10.3%
O=C(NCc1ccccc1)C12CC3CC(CC(C3)C1)C2	-15.7%	31.6µM*	?	-19.8%	27.1%
O=C(NCC1CCCN1S(=O)(=O)c1ccccc1)C(=O)NC1CC1 (stereo not drawn)	·	50.1µM*	5.4%	35.5µM*	0.1%
Cc1ccc(NC2=C(Cl)C(=O)OC2OC(=O)c2ccccc2)c(C)c1 (stereo not drawn)	50.1µM*	?	·	-15.0%	16.5%

Screens: PubChem, National Center for Advancing Translational Sciences (NCATS)
